# Screening results: PubChem, Sanford-Burnham Center for Chemical Genomics
# TROY NFkB inh = inhibitors of TROY-driven NF-kB signaling, primary screen, Q293 LMP1-TROYcd cells, NF-kB luciferase, uHTS. Q293 LMP1-TROYcd NF-kB luciferase reporter, 4 h. inhibition, % at 10 µM. 360,000 tested, 0.98% active. AID 1347056, 2019;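 active means compounds whose plate-normalised and pattern-corrected inhibition of the luciferase reporter signal at the single screening dose is 50% or more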
# KKLEB cytotox = cytotoxicity in KKLEB CF airway cells, primary screen, cytotoxicity control for CF NF-kB inhibitor project, cell-based, uHTS, fluorescence assay plates; KKLEB CF airway cells viability, ATPlite luminescence, overnight; hits give low values; cells stimulated with P. aeruginosa culture filtrate; AID 602141, 2011; activity change (cytotoxicity), % at 5 µM; 360,000 tested, 0.36% active;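 active means corrected activity change at or below -50% at 5 µM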
# Peg3 promoter = Peg3 promoter-driven luciferase inhibitors, primary screen, cell-based, HeLa, luciferase luminescence. HeLa PEG-Prom luciferase reporter, overnight. inhibition, % at 20 µM. 360,000 tested, 1.7% active. AID 588405, 2011;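 active means inhibition of at least 50% at 20 µM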
# TWEAK Fn14 block = inhibitors of TWEAK-Fn14 signaling, primary screen, luciferase reporter cells, uHTS. TWEAK-stimulated Fn14 reporter cells, luciferase luminescence, 8 h. inhibition, % at 10 µM. 360,000 tested, 2% active; in the data active means inhibition above about 50%
# HIF-2a inh = HIF-2a reporter inhibitors, primary screen, luminescence, 786-0 RCC cells | 786-0 RCC cells HIF-2a reporter, luciferase luminescence, overnight | inhibition, % at 18.8 µM | 360,000 tested, 0.72% active;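 active means inhibition of the luminescence signal of 40% or more relative to plate controls, in a single-dose primary screen at 18.75 µM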
# CF NFkB inh = inhibitors of PAF-induced NF-kB signaling, primary screen, cell-based, GFP fluorescence, uHTS; KKLEB NF-kB-GFP reporter, GFP fluorescence overnight; AID 588850, 2011; 360,000 tested, 0.86% active; inhibition, % at 5 µM;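 active means at least 50% inhibition at 5 µM, scaled per plate between neutral and stimulator controls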;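 further: PAF is a Pseudomonas aeruginosa culture filtrate used as stimulus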
# Numbers stand for hits; – = inactive. This is a sample that favours compounds with a hit; in the whole collection about 4% have one here.
SMILES,TROY NFkB inh,KKLEB cytotox,Peg3 promoter,TWEAK Fn14 block,HIF-2a inh,CF NFkB inh
O=c1[nH]c(O)c(/C=C2/C=CC(c3cc(Cl)ccc3Cl)=N2)c(=O)[nH]1,85,–,–,–,–,–
O=C1NC(=O)C(=Cc2cccc(OCCOc3ccccc3)c2)C(=O)N1,–,–,–,–,–,–
COC(=O)C1=C(C(=O)OC)SC2(S1)C(C(=O)OC)=C(C(=O)OC)Sc1c2ssc1=O,–,-68.8,110.8,58.5,87.5,113.1
C=C1C(C)C2C(Cc3ccccc3)NC(=O)C23C(OC(C)=O)C=CC(C)(O)CC(C)CC=CC3C1O (stereo unspecified),–,-66.9,–,–,–,53.3
O=C(/C=C/c1c[nH]c2ccccc12)c1c(O)n(CCc2ccccc2)c(=O)[nH]c1=O,–,–,–,–,–,–
COc1cc2c(cc1OC)C1[C@H]3C(=CC[C@H]1OC2O)CCN3C (stereo partly specified),–,–,–,–,–,–
CN1C[C@H](CNC(=O)OCc2ccccc2)C[C@@H]2c3cccc4c3c(cn4C)C[C@H]21,–,–,–,60,–,–
CNC(=O)Nc1ccc(C(=O)N/N=C\C23CC[C@@H](O)CC2(O)CC[C@@H]2[C@@H]3CCC3(C)C(C4=CC(=O)OC4)CCC23O)cc1 (stereo partly specified),–,–,–,–,–,–
CN1C(=O)C(C2c3ccccc3C(=O)N2Cc2ccccc2)C(=O)N(C)C1=O (stereo unspecified),51,–,–,–,–,–
O=c1c2ccccc2nc(/C=C/c2ccc3c(c2)OCO3)n1-c1ccccc1,–,–,–,–,–,–
COC1/C=C/C=C(\C)Cc2cc(O)c(Cl)c(c2)N(C)C(=O)CC(OC(=O)C(C)C)C2(C)OC2C(C)C2CC1(O)NC(=O)O2 (stereo unspecified),–,–,–,–,–,58.3
CNC(=O)Oc1ccc(-c2cn3cc(C)ccc3n2)cc1,–,–,–,64.5,–,–
Cc1cccc(C#N)c1,–,–,–,–,–,–
CC(C)(C)C(=O)N1Cc2cc(N3CCCCC3)ccc2-n2nncc2C1,–,–,–,–,–,–
CCOc1cc(CNCCc2c[nH]c3ccccc23)cc(Cl)c1OC,–,–,62.5,–,–,–
COc1ccc(C(c2nnnn2C2CCCC2)N2CCC3(CC2)C(=O)NCN3c2ccccc2)cc1 (stereo unspecified),56,–,–,–,–,–
COc1cccc(-n2c(C)nc3ccccc3c2=O)c1,–,–,–,66.7,–,–
CCOS(C)(=O)=O,–,–,–,–,–,–
O=c1[nH]c2ccccc2n1C1CCN(C(c2cccc3ccccc23)c2nnnn2-c2ccc3c(c2)OCCO3)CC1 (stereo unspecified),–,-85.3,70.7,–,–,84.5
COCCNC(=O)N1[C@H]2CC[C@@H]1C(C(=O)OC)=C(c1ccc(OC)c(OC)c1)C2,–,–,–,–,–,–
CC(C)CNC(=O)c1c(N)n(Cc2ccc3c(c2)OCO3)c2nc3ccccc3nc12,63.2,–,–,–,–,–
CC1=CC(C)CC(C)OC(=O)CC(c2ccc(O)cc2)NC(=O)C(Cc2c(Br)[nH]c3ccccc23)N(C)C(=O)C(C)NC(=O)C(C)C1 (stereo unspecified),70,-81,76,–,–,91
COC(=O)C1=C(c2cccc(OCc3ccccc3)c2)C[C@@H]2CC[C@H]1N2C(=O)NCc1ccc(Cl)cc1,–,–,–,–,–,–
C[C@H]1CC[C@H]2NCCN[C@H]2C1,–,–,–,–,–,–
O=C1NCN(c2ccccc2)C12CCN(C(c1cc3ccccc3o1)c1nnnn1C1CCCC1)CC2 (stereo unspecified),–,–,–,–,–,–
SMILES,TROY NFkB inh,KKLEB cytotox,Peg3 promoter,TWEAK Fn14 block,HIF-2a inh,CF NFkB inh
Cc1cc(C=O)c(C)n1C(C)C,–,–,–,–,–,–
CN(C)C(=O)Oc1noc2cc(Cl)ccc12,–,–,–,–,–,–
CN(C)c1ccc(/C=C/[N+](=O)[O-])cc1,–,–,–,–,–,–
CN(C)N=O,–,–,–,–,–,–
C=CCC1(CCCCC)C(=O)NC(=S)NC1=O,–,–,–,–,–,–
Cc1ccsc1/C=C1\C(=O)NC(=S)N(C)C1=O,–,–,89.8,–,–,–
CCCC1CCCCC12C(=O)NC(=O)NC2=O (stereo unspecified),–,–,–,–,–,–
Cc1ccc(N2C(=O)NC(=O)/C(=C\C=C\c3ccco3)C2=O)cc1,–,–,–,–,42.2,52.1
COC(=O)C1=C(c2ccc(S(C)(=O)=O)cc2)C[C@@H]2CC[C@H]1N2C(=O)NCCS(C)=O (stereo partly specified),–,–,–,–,–,–
CC1CC(C)(O)CC(C(O)CC2CC(=O)NC(=O)C2)C1=O (stereo unspecified),79.8,–,96.5,98.1,54.7,91.4
O=C1C(=O)c2ccccc2-c2ccccc21,83.1,–,101.5,107.3,97.7,83.3
CS(=O)(=O)c1ccc(C2=C(CNC(=O)c3ccncc3)[C@H]3CC[C@@H](C2)N3CCOc2ccccc2)cc1,–,–,–,–,–,–
Cc1cccc(C)c1-n1nnnc1C(CCc1ccccc1)N1CCC2(CC1)C(=O)NCN2c1ccccc1 (stereo unspecified),67,–,–,–,–,–
CN1C(=O)/C(=C\c2ccc(N3CCCCCC3)cc2)C(=O)NC1=S,–,–,77.7,–,–,–
COc1ccc(CC2C(=O)N(c3ccccc3)C(=O)N(c3ccccc3)C2=O)c(OC)c1,–,–,–,–,–,–
COC(=O)c1cn(Cc2ccc(F)cc2)c2ccccc12,–,–,–,–,–,–
COc1ccc(-c2ccc3c(c2)CN(C(=O)NC2CCCCC2)Cc2cnnn2-3)cc1,–,–,–,–,–,–
CCOC(=O)C1(c2ccccc2)CCN(CCC(=O)Nc2cccc(Br)c2)CC1,–,–,59,–,–,–
